Assay results taken from PubChem BioAssay AID1159580 (chemical genetic matrix, 2015).
Among all 5,500 compounds or so, about 2,000 (36%) were called active. Inconclusive results (about 18%) are left out. Rule as the data show it: active = normalized growth mostly below about 0.91 (no sharp cut-off); inconclusive = no clear call, values can overlap the other calls; inactive = mostly above about 0.92. The list shows a part of the results.

Experiment: chemical genetic growth profiling, strain panel (AID 1159580);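 also: tested at 20 µM; growth read once vehicle control cultures reached saturation at 30 °C; 1 = growth at the plate median or of vehicle wells; lower values mean less growth of the strain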
Settings: S. cerevisiae deletion strains, growth OD

Measured: normalized growth

O=c1[nH]c2cc(Cl)ccc2c(O)c1-c1ccc(Oc2ccccc2)cc1
inactive: locus YAL040C, strain CLN3, active compounds read low 1 | locus YCL061C, strain MRC1 (second series), active compounds read low 0.993 | locus YDR150W, strain NUM1, active compounds read low 0.992 | locus YDR363W, strain ESC2, active compounds read low 1 | locus YER002W, strain NOP16, active compounds read low 1.01 | locus YGR078C, strain PAC10, active compounds read low 1.01 | locus YJR075W, strain HOC1, active compounds read low 0.987 | locus YMR263W, strain SAP30, active compounds read low 0.999 | locus YMR307W, strain GAS1, active compounds read low 0.983 | locus YNL128W, strain TEP1, active compounds read low 1.02 | locus YNL153C, strain GIM3, active compounds read low 1.03 | locus YNL175C, strain NOP13, active compounds read low 1 | locus YNL197C, strain WHI3, active compounds read low 1.01 | locus YNL224C, strain SQS1, active compounds read low 1 | locus YNL322C, strain KRE1, active compounds read low 0.988 | locus YOR083W, strain WHI5 (second series), active compounds read low 0.99 | locus YPL055C, strain LGE1, active compounds read low 1.01

O=C(O)c1cc(O)c2c(c1)[C@@H]([C@@H]1c3cc(C(=O)O)cc(O)c3C(=O)c3c(O[C@H]4O[C@H](CO)[C@@H](O)[C@H](O)[C@H]4O)cccc31)c1cccc(O[C@H]3O[C@H](CO)[C@@H](O)[C@H](O)[C@H]3O)c1C2=O
inactive: locus YHR030C, strain SLT2, active compounds read low 1.09 | locus YHR079C, strain IRE1, active compounds read low 1.08 | locus YJL095W, strain BCK1, active compounds read low 1.02 | locus YJR066W, strain TOR1, active compounds read low 1 | locus YLR113W, strain HOG1, active compounds read low 1.06 | locus YNL183C, strain NPR1, active compounds read low 1.02 | locus YOR231W, strain MKK1, active compounds read low 1.05 | locus YPL256C, strain CLN2, active compounds read low 1.08
